Laboratory results as given in PubChem BioAssay (Tox21).
“And” between values parts separate entries of the source, which are not always exact repeats. Identical values can stand only once. Results filed as inconclusive are left out. More than one record can exist for a structure, and the calls need not agree. The source made the active and inactive calls. Unless noted, the call rests on the fitted dose curve; in most records, active means well fitted curve in the direction sought with a large enough effect in the repeat runs; inconclusive means weak or mixed curves; inactive means no such curve, though single readings can be large; an effect the other way counts as inactive or inconclusive.

Tests used:
[1] = qHTS assay to identify small molecule antagonists of the estrogen receptor alpha (ER-alpha) signaling pathway using the BG1 cell line in the presence of 0.1 nM 17-beta-estradiol - cell viability counter screen (AID 1259241); further: nearly all actives have a fitted effect of over 40% in size
Outline: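 Estradiol-stimulated (0.1 nM) VM7Luc4E2 cells exposed to compounds 22 hr; viability measured by fluorescence of cleaved CellTiter-Fluor substrate after 30 min.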

[2] = qHTS assay to identify small molecule antagonists of the androgen receptor (AR) signaling pathway using the MDA cell line in the presence of 0.5 nM R1881 - cell viability counter screen (AID 1259242); further: nearly all actives have a fitted effect of over 45% in size
Outline: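 Concentration-response screen of compounds for toxicity in MDA-kb2 reporter cells: 16 hr at 37C with 0.5 nM R1881, endpoint live-cell protease fluorescence measured in the reporter wells.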

[3] = molecular target: Estrogen receptor (Homo sapiens) (UniProt P03372); experiment: qHTS assay to identify small molecule antagonists of the estrogen receptor alpha (ER-alpha) signaling pathway using the BG1 cell line in the presence of 0.1 nM 17-beta-estradiol (AID 1259244); further: nearly all actives have a fitted effect of over 50% in size; further: potency means the concentration at half of the fitted maximal effect
Outline: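 Compounds were tested against 0.1 nM (final) 17beta-estradiol in VM7Luc4E2 cells, which express full-length ER-alpha and an ERE-luciferase reporter; luminescence was recorded following 22 h exposure.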

[4] = qHTS assay to identify small molecule phospholipidosis (PLD) inducers (AID 1259344; active means well fitted curve in the direction sought with a large enough effect; an effect the other way counts as inactive or inconclusive)
Outline: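 Image-based: LipidTOX Red pit count/intensity per well and per cell; HepG2, 24 h compound at 37 C, PFA fixation, Hoechst counterstain.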

[5] = qHTS assay to identify small molecule HDAC inhibitors (AID 1259364);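 further: wild-type HCT-116 cells with endogenous class I/II HDAC activity; top concentration of the series differs between compounds; nearly all actives have a fitted effect of over 45% in size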
Outline: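 Screening used wild-type human colon HCT-116 cells incubated overnight, dosed with compounds for 2 hours, and assayed with a homogeneous luminogenic HDAC I/II reagent for 30 minutes at room temperature.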

[6] = qHTS assay to identify small molecule HDAC inhibitors - cell viability counter screen (AID 1259365); further: series mostly up to about 92 µM; nearly all actives have a fitted effect of over 50% in size
Outline: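 After overnight seeding at 1,500 cells per well, wild-type HCT-116 cultures took up compounds in DMSO for 2hr at 37 C. Viable cell content came from luminescence with CellTiter-Glo.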

[7] = qHTS assay to identify small molecule agonists of the sonic hedgehog signaling (Shh) pathway - cell viability counter screen (AID 1259366); further: nearly all actives have a fitted effect of over 50% in size
Outline: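 Same-well cytotoxicity read. Gli1-Luc reporter 3T3 cells; compounds 24hr, 37C/5% CO2; CellTiter-Fluor fluorescence.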

[8] = qHTS assay to identify small molecule antagonists of the sonic hedgehog signaling (Shh) pathway - cell viability counter screen (AID 1259367); further: nearly all actives have a fitted effect of over 55% in size
Outline: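 Tox21 library chemicals were tested on a Gli1-Luc NIH/3T3 clone (2,000 cells/well) stimulated by conditioned medium; viability was quantified as fluorescence from CellTiter-Fluor reagent added at 23 hr.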

[9] = qHTS assay to identify small molecule agonists of the sonic hedgehog signaling (Shh) pathway (AID 1259368; calls by dose curve;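 further: NIH/3T3-derived 3T3Gli1-Luc cells carrying a stable Gli1-driven firefly luciferase reporter; series mostly up to about 92 µM; nearly all actives have a fitted effect of over 15% in size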)
Outline: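 Hedgehog pathway agonism scored by increased firefly luciferase luminescence in 3T3Gli1-Luc cells treated 24 hr at 37 C; detection used a 30 min room-temperature reagent incubation.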

[10] = qHTS assay to identify small molecule antagonists of the sonic hedgehog signaling (Shh) pathway (AID 1259369; calls by dose curve; further: nearly all actives have a fitted effect of over 45% in size; further: potency means the concentration at half of the fitted maximal effect)
Outline: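 NIH/3T3 stable Gli1-Luc clone, 2,000 cells/well, 4hr settle; cpd + conditioned medium 24hr; Luc reagent 30min RT; luminescence.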

[11] = qHTS assay to identify small molecule agonists of the androgen receptor (AR) signaling pathway in the presence of an antagonist - cell viability counter screen (AID 1259379); further: nearly all actives have a fitted effect of over 25% in size; further: potency means the concentration at half of the fitted maximal effect
Outline: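 MDA-kb2 viability measured by CellTiter-Fluor fluorescence in the same wells as the luciferase signal; nilutamide 3.0uM final; 15-point compound titration; 16 hr at 37C.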

[12] = qHTS assay to identify small molecule agonists of the estrogen receptor beta (ER-beta) signaling pathway - cell viability counter screen (AID 1259380); further: nearly all actives have a fitted effect of over 30% in size; further: potency means the concentration at half of the fitted maximal effect
Outline: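 Measured: luminescence from CellTiter-Glo after 30 min at room temperature, added to wells already read for the LiveBLAzer FRET reporter (2 hr substrate); ER-beta-UAS-bla HEK293T cells had 16 hr compound treatment at 37C, 5% CO2.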

[13] = qHTS assay to identify small molecule antagonists of the estrogen receptor beta (ER-beta) signaling pathway - cell viability counter screen (AID 1259382); further: nearly all actives have a fitted effect of over 55% in size; further: potency means the concentration at half of the fitted maximal effect
Outline: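 Readout: luminescence, CellTiter-Glo, same wells as bla assay. System: ER-beta-UAS-bla GripTite HEK293T, 2% charcoal-stripped FBS. Exposure: compounds plus 1nM 17-beta-estradiol, 16 hr, 37C.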

[14] = molecular target: Estrogen receptor (Homo sapiens) (UniProt P03372); experiment: qHTS assay to identify small molecule agonists of the estrogen receptor alpha (ER-alpha) signaling pathway in the presence of an antagonist (AID 1259383; calls by dose curve; further: top concentration of the series differs between compounds; nearly all actives have a fitted effect of over 15% in size)
Outline: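 Quantitative HTS confirmation: compounds titrated at 15 concentrations onto estrogen-deprived VM7Luc4E2 cells carrying a four-ERE luciferase construct, with ICI-182,780 present at 10.0nM final. Signal is luminescence after 22hr exposure.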

[15] = molecular target: Thyrotropin receptor (Homo sapiens) (UniProt P16473); experiment: qHTS assay to identify small molecule antagonists of the thyroid stimulating hormone receptor (TSHR) signaling pathway (AID 1259385; calls by dose curve; further: nearly all actives have a fitted effect of over 20% in size; further: potency means the concentration at half of the fitted maximal effect)
Outline: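 TSHR-HEK293 cells (800/well) plated 18 h, then compounds with Ro20-1724 and TSH at 1.5 ng/mL final, 30 min at room temperature. cAMP quantified by HTRF (cAMP-d2/anti-cAMP-cryptate, 1 h); 15 concentrations in triplicate.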

[16] = molecular target: Estrogen receptor beta (Homo sapiens) (UniProt Q92731); experiment: qHTS assay to identify small molecule agonists of the estrogen receptor beta (ER-beta) signaling pathway (AID 1259377; active means well fitted activation curve with a large enough effect in the signal ratio in the repeat runs, not every such curve was filed as active; the % refers to the signal ratio)
Outline: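 Read-out: beta-lactamase FRET fluorescence. Cell line: ER-beta-UAS-bla HEK293T in 2% charcoal-stripped FBS. Exposure: 16 hr at 37C. Substrate step: 2 h at room temperature.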

[17] = molecular target: Estrogen receptor beta (Homo sapiens) (UniProt Q92731); experiment: qHTS assay to identify small molecule antagonists of the estrogen receptor beta (ER-beta) signaling pathway (AID 1259378; active means well fitted inhibition curve with a large enough effect in the signal ratio in the repeat runs, not every such curve was filed as active; the % refers to the signal ratio; further: potency means the concentration at half of the fitted maximal effect)
Outline: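 ER-beta-UAS-bla HEK293T cells in 2% charcoal-stripped FBS medium treated with compound plus 1nM final 17-beta-estradiol for 16 hr at 37C. Beta-lactamase reporter read by FRET substrate fluorescence after 2 hours at room temperature.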

[18] = qHTS assay to identify small molecule agonists or antagonists of the thyroid stimulating hormone receptor (TSHR) signaling pathway - wild type cell line counter screen (AID 1259384; calls by dose curve; further: potency means the concentration at half of the fitted maximal effect)
Outline: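 Wild-type Hek293 cells, 800/well, 18 h at 37C, then compound with Ro20-1724 for 30 min RT. cAMP by HTRF (cAMP-d2/anti-cAMP cryptate), 1 h RT, fluorescence read. 15 concentrations, triplicates.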

[19] = molecular target: Androgen receptor (Homo sapiens) (UniProt P10275); experiment: qHTS assay to identify small molecule antagonists of the androgen receptor (AR) signaling pathway using the MDA cell line in the presence of 0.5 nM R1881 (AID 1259243); further: nearly all actives have a fitted effect of over 50% in size
Outline: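 With R1881 held at 0.5 nM (final), compound effects on MMTV-luciferase expression in MDA-kb2 cells were scored by luminescence after a 16 hr, 37C incubation.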

[20] = molecular target: Androgen receptor (Homo sapiens) (UniProt P10275); experiment: qHTS assay to identify small molecule agonists of the androgen receptor (AR) signaling pathway in the presence of an antagonist (AID 1259381; calls by dose curve; further: nearly all actives have a fitted effect of over 15% in size)
Outline: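 Luminescent ONE-Glo read, 30min at room temperature, follows 16hr compound exposure (15 concentrations) of MDA-kb2 cells at 37C, 0% CO2, with nilutamide added at 3.0uM final.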
On the % scale 0 is the no-effect control and ±100 the full control effect.

Chain of Androgen receptor (Homo sapiens) (P10275 whole entry, looked up): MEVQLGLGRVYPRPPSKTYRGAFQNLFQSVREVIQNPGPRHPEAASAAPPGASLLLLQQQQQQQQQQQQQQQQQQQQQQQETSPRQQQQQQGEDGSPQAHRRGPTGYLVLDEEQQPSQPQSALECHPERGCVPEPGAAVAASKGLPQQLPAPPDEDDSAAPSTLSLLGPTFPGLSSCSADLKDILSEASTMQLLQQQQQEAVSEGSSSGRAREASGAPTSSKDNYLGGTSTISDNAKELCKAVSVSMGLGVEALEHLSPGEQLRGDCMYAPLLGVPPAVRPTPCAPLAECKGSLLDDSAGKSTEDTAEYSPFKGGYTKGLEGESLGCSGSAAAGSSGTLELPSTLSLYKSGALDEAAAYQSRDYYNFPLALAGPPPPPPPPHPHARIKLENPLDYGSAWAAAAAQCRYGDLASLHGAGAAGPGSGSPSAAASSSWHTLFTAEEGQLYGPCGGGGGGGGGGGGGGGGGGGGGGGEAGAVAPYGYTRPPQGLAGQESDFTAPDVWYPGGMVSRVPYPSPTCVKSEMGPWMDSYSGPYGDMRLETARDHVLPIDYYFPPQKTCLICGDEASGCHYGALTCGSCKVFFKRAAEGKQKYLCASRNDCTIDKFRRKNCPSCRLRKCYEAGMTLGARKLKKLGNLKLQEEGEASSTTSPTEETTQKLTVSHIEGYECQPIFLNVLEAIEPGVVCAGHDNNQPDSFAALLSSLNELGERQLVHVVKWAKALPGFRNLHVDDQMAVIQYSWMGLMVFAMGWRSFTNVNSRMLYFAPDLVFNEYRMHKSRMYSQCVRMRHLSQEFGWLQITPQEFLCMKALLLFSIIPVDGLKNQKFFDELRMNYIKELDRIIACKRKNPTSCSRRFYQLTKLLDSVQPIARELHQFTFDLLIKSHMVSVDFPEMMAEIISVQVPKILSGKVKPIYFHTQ
Chain of Thyrotropin receptor (Homo sapiens) (P16473 whole entry, looked up): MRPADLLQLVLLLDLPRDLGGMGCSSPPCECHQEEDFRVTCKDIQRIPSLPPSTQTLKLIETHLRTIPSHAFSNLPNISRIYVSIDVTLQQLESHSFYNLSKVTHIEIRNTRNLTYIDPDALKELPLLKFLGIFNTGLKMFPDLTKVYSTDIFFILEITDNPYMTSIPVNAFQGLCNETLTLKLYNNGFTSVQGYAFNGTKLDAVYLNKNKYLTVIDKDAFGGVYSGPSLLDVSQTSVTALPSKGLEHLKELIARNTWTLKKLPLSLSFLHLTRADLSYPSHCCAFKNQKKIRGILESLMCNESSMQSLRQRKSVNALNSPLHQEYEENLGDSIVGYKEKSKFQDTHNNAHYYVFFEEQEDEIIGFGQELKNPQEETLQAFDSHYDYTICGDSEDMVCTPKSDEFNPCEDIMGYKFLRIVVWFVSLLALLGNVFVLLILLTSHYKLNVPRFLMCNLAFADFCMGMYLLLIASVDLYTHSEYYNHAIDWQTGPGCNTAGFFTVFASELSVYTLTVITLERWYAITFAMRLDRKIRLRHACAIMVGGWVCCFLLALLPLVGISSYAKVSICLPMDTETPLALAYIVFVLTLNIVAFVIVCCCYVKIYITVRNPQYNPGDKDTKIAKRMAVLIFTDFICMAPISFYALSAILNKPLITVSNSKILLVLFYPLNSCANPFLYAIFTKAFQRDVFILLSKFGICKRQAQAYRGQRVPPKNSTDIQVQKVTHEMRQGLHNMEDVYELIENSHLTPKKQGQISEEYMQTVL
Chain of Estrogen receptor beta (Homo sapiens) (Q92731 whole entry, looked up): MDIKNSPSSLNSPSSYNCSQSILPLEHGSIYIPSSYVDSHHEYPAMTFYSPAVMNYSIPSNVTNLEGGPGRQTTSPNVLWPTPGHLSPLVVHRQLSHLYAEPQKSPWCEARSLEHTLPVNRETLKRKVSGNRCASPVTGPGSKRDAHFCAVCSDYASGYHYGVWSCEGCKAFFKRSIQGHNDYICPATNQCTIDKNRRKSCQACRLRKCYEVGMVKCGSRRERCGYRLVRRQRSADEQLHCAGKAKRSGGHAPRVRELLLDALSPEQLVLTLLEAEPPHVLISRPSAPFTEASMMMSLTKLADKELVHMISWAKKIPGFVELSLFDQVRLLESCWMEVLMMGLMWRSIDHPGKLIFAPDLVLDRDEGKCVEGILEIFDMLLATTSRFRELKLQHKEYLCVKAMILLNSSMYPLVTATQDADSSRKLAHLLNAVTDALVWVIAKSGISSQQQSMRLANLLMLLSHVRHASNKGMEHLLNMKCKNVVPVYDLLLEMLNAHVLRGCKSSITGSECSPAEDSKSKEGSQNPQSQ
Chain of Estrogen receptor (Homo sapiens) (P03372 whole entry, looked up): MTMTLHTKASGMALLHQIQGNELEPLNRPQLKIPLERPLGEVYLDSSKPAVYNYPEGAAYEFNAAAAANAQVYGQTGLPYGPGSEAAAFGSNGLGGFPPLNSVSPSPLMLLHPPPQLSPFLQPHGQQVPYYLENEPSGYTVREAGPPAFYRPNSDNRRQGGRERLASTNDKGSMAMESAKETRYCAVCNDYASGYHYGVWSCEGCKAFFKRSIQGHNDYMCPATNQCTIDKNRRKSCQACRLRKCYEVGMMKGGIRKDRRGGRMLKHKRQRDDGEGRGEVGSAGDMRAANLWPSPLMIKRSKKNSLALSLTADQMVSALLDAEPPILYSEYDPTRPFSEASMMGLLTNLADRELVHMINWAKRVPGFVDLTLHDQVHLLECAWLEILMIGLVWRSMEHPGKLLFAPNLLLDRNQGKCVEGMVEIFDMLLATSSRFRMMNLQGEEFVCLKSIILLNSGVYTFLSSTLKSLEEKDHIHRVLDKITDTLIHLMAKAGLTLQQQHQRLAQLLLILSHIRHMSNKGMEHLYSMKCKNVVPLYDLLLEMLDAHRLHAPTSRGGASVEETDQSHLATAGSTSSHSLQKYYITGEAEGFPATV

CC(=O)Oc1c(C)c(C)c2c(c1C)CC[C@@](C)(CCC[C@H](C)CCC[C@H](C)CCCC(C)C)O2
inactive: Potency [1] | Potency [2] | Potency [3] | Potency [4] | Potency [5] | outcome [6] | Potency [7] | Potency [8] | Potency [9] | Potency [10] | Potency [11] | Potency [12] | Potency [13] | Potency [14] | Potency [15]

Cc1ccc(/C(=C\CN2CCCC2)c2ccccn2)cc1
inactive: Potency [1] | Potency [2] | Potency [3] | Potency [4] | Potency [5] | outcome [6] | Potency [7] | Potency [9] | Potency [11] | Potency [12] | Potency [13] | Potency [14] | Potency [15]
active: Potency [10] 25.6 µM

C[C@]12C=CC(=O)C=C1CC[C@H]1[C@@H]3C[C@@H](O)[C@](O)(C(=O)CO)[C@@]3(C)C[C@H](O)[C@@]12F
inactive: Potency [1] | Potency [2] | Potency [3] | Potency [4] | Potency [5] | outcome [6] | Potency [7] | Potency [9] | Potency [10] | Potency [11] | Potency [12] | Potency [13] | Potency [14] | Potency [15]

CC(=O)[C@@]1(O)CC[C@H]2[C@@H]3C[C@H](C)C4=CC(=O)C=C[C@]4(C)[C@@]3(F)[C@@H](O)C[C@@]21C
6.11 µM (active) and inactive: Potency [10]
inactive: Potency [1] | Potency [2] | Potency [3] | Potency [4] | Potency [5] | outcome [6] | Potency [7] | Potency [9] | Potency [16] | Potency [17] | Potency [11] | Potency [12] | Potency [13] | Potency [14]

O=C(O)c1cc(=O)[nH]c(=O)[nH]1
inactive: Potency [1] | Potency [2] | Potency [3] | Potency [4] | Potency [5] | outcome [6] | Potency [7] | Potency [9] | Potency [11] | Potency [12] | Potency [13] | Potency [14] | Potency [15]
inactive and 13.3 µM (active): Potency [10]

CNC[C@H](O)c1ccc(O)c(O)c1
inactive: Potency [1] | Potency [2] | Potency [3] | Potency [4] | Potency [5] | outcome [6] | Potency [7] | viability change, negative = cytotoxic [8] -0.782% [at 19 µM] | Potency [9] | activity change, negative = inhibition [10] -2.86% [at 19 µM] | Potency [11] | Potency [12] | Potency [13] | Potency [14] | Potency [15]
active: Potency [10] 17.2 µM | Potency [18] 1.66 µM and 111 nM

C=C[C@@]1(C)CC(=O)[C@]2(O)[C@@]3(C)[C@@H](O)CCC(C)(C)[C@@H]3[C@H](O)[C@H](OC(C)=O)[C@@]2(C)O1
inactive: Potency [1] | Potency [2] | Potency [4] | Potency [5] | outcome [6] | Potency [9] | Potency [14]
active: Potency [3] 15.4 µM and 7.5 µM | Potency [10] 2.4 nM and 211 nM | Potency [11] 48.6 µM | Potency [12] 19.3 µM and 11.9 µM | Potency [13] 21.7 µM and 15 µM

CC(=O)O[C@]1(C(C)=O)CC[C@H]2[C@@H]3C=C(C)C4=CC(=O)CC[C@]4(C)[C@H]3CC[C@@]21C
inactive: Potency [1] | Potency [2] | Potency [3] | Potency [4] | Potency [5] | outcome [6] | Potency [7] | Potency [8] | Potency [9] | Potency [11] | Potency [12] | Potency [13] | Potency [14] | Potency [18] | Potency [15]

CCC/C=C/C=O
inactive: Potency [1] | Potency [2] | Potency [19] | Potency [3] | Potency [5] | outcome [6] | Potency [7] | Potency [9] | Potency [10] | Potency [16] | Potency [17] | Potency [11] | Potency [12] | Potency [13] | Potency [14] | Potency [15]

CCc1cccc2c3c([nH]c12)C(CC)(CC(=O)O)OCC3 (configuration not stated)
inactive: Potency [1] | Potency [2] | Potency [19] | Potency [3] | Potency [4] | Potency [5] | outcome [6] | Potency [7] | Potency [8] | Potency [9] | Potency [10] | Potency [16] | Potency [17] | Potency [11] | Potency [12] | Potency [20] | Potency [13] | Potency [14] | Potency [18] | Potency [15]

CC1(C)C(C=C(Cl)Cl)C1C(=O)OCc1cccc(Oc2ccccc2)c1 (configuration not stated)
inactive: Potency [1] | Potency [2] | Potency [19] | Potency [3] | Potency [4] | Potency [5] | outcome [6] | Potency [7] | Potency [9] | Potency [10] | Potency [11] | Potency [12] | Potency [20] | Potency [13] | Potency [14] | Potency [15]

CC(=O)O[C@]1(C(C)=O)CC[C@H]2[C@@H]3C=C(Cl)C4=CC(=O)CC[C@]4(C)[C@H]3CC[C@@]21C
active: Potency [15] 29.8 µM
inactive: Potency [1] | Potency [2] | Potency [3] | Potency [4] | Potency [5] | outcome [6] | Potency [7] | Potency [8] | Potency [9] | Potency [10] | Potency [16] | Potency [17] | Potency [11] | Potency [12] | Potency [13] | Potency [14] | Potency [18]

CC1=CC(C)(C)Nc2ccccc21
inactive: Potency [1] | Potency [2] | Potency [3] | Potency [5] | outcome [6] | Potency [7] | Potency [8] | Potency [9] | Potency [10] | Potency [16] | Potency [17] | Potency [11] | Potency [12] | Potency [13] | Potency [14]

CC(=O)[C@H]1CC[C@H]2[C@@H]3CC=C4C[C@@H](O)CC[C@]4(C)[C@H]3CC[C@]12C
active: Potency [17] 1.88 µM
inactive: Potency [1] | Potency [2] | Potency [3] | Potency [5] | outcome [6] | Potency [7] | Potency [9] | Potency [11] | Potency [13] | Potency [14] | Potency [18] | Potency [15]

CN(C)C
inactive: Potency [1] | Potency [2] | Potency [3] | Potency [5] | outcome [6] | Potency [7] | Potency [8] | Potency [9] | Potency [10] | Potency [17] | Potency [11] | Potency [12] | Potency [13] | Potency [14]

CCCCCCC(C)O (configuration not stated)
inactive: Potency [1] | Potency [2] | Potency [3] | Potency [5] | outcome [6] | Potency [7] | Potency [8] | Potency [9] | Potency [10] | Potency [17] | Potency [11] | Potency [12] | Potency [13] | Potency [14]
